In the library only some 4.6% were active in any assay of this set; here they are far more common.
ABHD5-PLIN5 inh – ABHD5-PLIN5 interaction inhibitors, primary screen, cell lysate, split luciferase complementation, luminescence; Perilipin-5 (Homo sapiens) + 1-acylglycerol-3-phosphate O-acyltransferase ABHD5 (Homo …; Split G. princeps luciferase complementation, 4 h; inhibition, % at 4 µM; 360,000 compounds, 0.78% hits; AID 602281, 2012;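 active = inhibition above the mean inhibition across every tested compound plus 3 SD, cut at about 22% in these data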;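 note: 0% = DMSO only wells and the 100% control is not disclosed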
Peg3 prom inh – Peg3 promoter-driven luciferase inhibitors, primary screen, cell-based, HeLa, luciferase luminescence | HeLa PEG-Prom luciferase reporter, overnight | inhibition, % at 20 µM | 360,000 compounds, 1.7% hits | AID 588405, 2011;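 active = inhibition of at least 50% at 20 µM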
KKLEB tox – cytotoxicity in KKLEB CF airway cells, primary screen, cytotoxicity control for CF NF-kB inhibitor project, cell-based, uHTS, fluorescence assay plates; activity change (cytotoxicity), % at 5 µM; KKLEB CF airway cells viability, ATPlite luminescence, overnight; hits give low values; cells stimulated with P. aeruginosa culture filtrate; 360,000 compounds, 0.36% hits;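 active = corrected activity change at or below -50% at 5 µM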
HIF-2a block – HIF-2a reporter inhibitors, primary screen, luminescence, 786-0 RCC cells | 786-0 RCC cells HIF-2a reporter, luciferase luminescence, overnight | inhibition, % at 18.8 µM | 360,000 compounds, 0.72% hits | AID 624352, 2012;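 active = inhibition of the luminescence signal of 40% or more relative to plate controls, in a single-dose primary screen at 18.75 µM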
Mdm2-MdmX inh – inhibitors of human Mdm2-MdmX association, primary screen, cell-based, luminescence, split luciferase, SaOS-2, uHTS. SaOS-2 split-luciferase Mdm2/MdmX complementation. inhibition, % at 8 µM. 330,000 compounds, 3% hits;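 active = inhibition of at least 50% at 8 µM in the primary screen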
Target sequence (O15151 whole entry, looked up): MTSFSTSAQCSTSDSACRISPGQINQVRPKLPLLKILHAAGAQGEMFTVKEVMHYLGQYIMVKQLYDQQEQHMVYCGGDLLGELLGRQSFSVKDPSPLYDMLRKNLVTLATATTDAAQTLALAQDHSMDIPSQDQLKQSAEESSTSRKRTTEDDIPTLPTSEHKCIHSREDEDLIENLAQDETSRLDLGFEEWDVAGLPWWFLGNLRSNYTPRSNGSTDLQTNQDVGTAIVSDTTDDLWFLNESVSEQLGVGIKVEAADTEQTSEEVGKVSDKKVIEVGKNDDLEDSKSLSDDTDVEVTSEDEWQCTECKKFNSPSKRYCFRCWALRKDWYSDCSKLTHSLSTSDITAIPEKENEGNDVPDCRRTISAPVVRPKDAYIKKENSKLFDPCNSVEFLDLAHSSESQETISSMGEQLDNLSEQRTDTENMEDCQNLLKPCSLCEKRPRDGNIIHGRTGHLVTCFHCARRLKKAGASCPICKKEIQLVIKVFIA
Target sequence (Q00987 whole entry, looked up): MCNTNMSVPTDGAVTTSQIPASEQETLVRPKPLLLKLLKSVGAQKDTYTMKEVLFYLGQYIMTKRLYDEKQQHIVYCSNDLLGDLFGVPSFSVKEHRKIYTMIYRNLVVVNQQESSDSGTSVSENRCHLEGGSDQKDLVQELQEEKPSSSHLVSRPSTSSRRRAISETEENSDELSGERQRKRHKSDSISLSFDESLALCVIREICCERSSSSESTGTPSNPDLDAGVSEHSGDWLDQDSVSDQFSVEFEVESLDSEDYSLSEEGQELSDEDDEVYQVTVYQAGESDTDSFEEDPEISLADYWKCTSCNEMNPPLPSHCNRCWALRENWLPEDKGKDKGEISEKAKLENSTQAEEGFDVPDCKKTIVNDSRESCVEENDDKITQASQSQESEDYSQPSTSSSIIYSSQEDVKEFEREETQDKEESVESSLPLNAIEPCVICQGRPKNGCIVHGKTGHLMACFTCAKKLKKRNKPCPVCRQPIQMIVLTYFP
CF NFkB inh – inhibitors of PAF-induced NF-kB signaling, primary screen, cell-based, GFP fluorescence, uHTS | KKLEB NF-kB-GFP reporter, GFP fluorescence overnight | inhibition, % at 5 µM | 360,000 compounds, 0.86% hits | AID 588850, 2011;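 active = at least 50% inhibition at 5 µM, scaled per plate between neutral and stimulator controls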;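 note: PAF is a Pseudomonas aeruginosa culture filtrate used as stimulus; plate controls were PAF-stimulated DMSO wells for no effect and unstimulated DMSO wells for full effect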
Mdm2 MdmX conf-1 – Mdm2-MdmX complex disruptors, retested hits, confirmation, luminescence, single concentration; shares compounds with Mdm2-MdmX inh; 10,000 compounds, 55% hits; inhibition, % at 8 µM; Mdm2-MdmX binding, luminescent assay
Full FLuc ctr – full-length luciferase signal inhibition, confirmation, counter-screen for Mdm2/MdmX interaction inhibitor project, cell-based, single concentration, SaOS-2 | 6,200 compounds, 77% hits | shares compounds with Mdm2-MdmX inh | SaOS-2 full-length luciferase counterscreen, luminescence | inhibition, % at 8 µM | AID 504607, 2011;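 active = mean inhibition at 8 µM reaching about 37%, which flags the compound as non-specific, limit read from the data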;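 note: p53-null SaOS-2 cells with luciferase driven by a doxycycline-inducible promoter; compound on cells about two nights before reading with doxycycline added after day one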
CF NFkB conf – inhibitors of PAF-induced NF-kB signaling, retest, confirmation, cell-based, GFP fluorescence, single concentration | shares compounds with CF NFkB inh | KKLEB CF airway cells, overnight | inhibition, % at 5 µM | 1,300 compounds, 64% hits | AID 602472, 2012;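 note: stimulus PAF is a Pseudomonas aeruginosa filtrate and not platelet activating factor; plate controls were DMSO wells with stimulus for no effect and unstimulated DMSO wells for full effect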
ABHD5 PLIN5 conf – ABHD5-PLIN5 interaction inhibitors, confirmation, biochemical, luminescence; shares compounds with ABHD5-PLIN5 inh; inhibition, % at 4 µM; 2,200 compounds, 67% hits; AID 651612, 2012; in the data active = inhibition above about 23%;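 note: 0% = DMSO vehicle wells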
HNF4 counter – HNF4 dimerization inhibitors, counter-screen for ABHD5-PLIN5 interaction inhibitor project, biochemical, split-luciferase complementation, luminescence; AID 651674, 2012; inhibition, % at 4 µM; 2,200 compounds, 77% hits; shares compounds with ABHD5-PLIN5 inh;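 active = mean inhibition across replicate wells exceeding the computed hit threshold, cut at about 13% in these data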;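 note: light from luciferase halves that rejoin when HNF4 fusion proteins dimerize; 0% = DMSO only wells and the 100% control is not given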
Mdm2 MdmX conf-2 – retested Mdm2-MdmX interaction blockers, confirmation, cell-based, luminescence, single concentration, set 2 | shares compounds with HIF-2a block | SaOS-2 split-luciferase Mdm2/MdmX complementation | inhibition, % at 8 µM | 740 compounds, 99% hits;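 active = mean inhibition of the luminescence signal across two replicates at or above 26 percent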
HIF-2a conf – HIF-2a reporter inhibitor retest, confirmation, luminescence, 786-0 RCC cells; shares compounds with HIF-2a block; HIF-2a luciferase reporter luminescence, overnight; inhibition, % at 18.8 µM; 1,800 compounds, 56% hits; AID 651580, 2012;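 active = mean inhibition across four replicates of at least 40 percent at the single tested concentration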
HIF-1a counter – HIF-1a luciferase reporter signal reduction – MiaPaCa-2 cells, single concentration, counter-screen for HIF-2a inhibitor project, confirmation; inhibition, % at 18.8 µM; MiaPaCa-2 HIF-1a luciferase reporter, desferoxamine, overnight; AID 651589, 2012; 1,800 compounds, 72% hits; shares compounds with HIF-2a block;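 active = mean inhibition of the reporter signal across four replicates at the single tested dose of 50% or more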
* marks the source's active call; other numbers are inactive results; nt = no result given. Cut-off read from the data, not from the text of the source, unless noted: active = inhibition above about 40%; inactive = the rest.

SMILES | ABHD5-PLIN5 inh | Peg3 prom inh | KKLEB tox | HIF-2a block | Mdm2-MdmX inh | CF NFkB inh | Mdm2 MdmX conf-1 | Full FLuc ctr | HIF-2a conf | HIF-1a counter | others
CC[C@@H](C)[C@H](CNC)NC[C@@H](Cc1cccc2ccccc12)NCCc1cccc(C(F)(F)F)c1 | 6.0 | 102.6* | -48.5 | 14.7 | 100.0* | 28.6 | 99.5* | 52.3* | nt | nt | Mdm2 MdmX conf-2=103.0*
Cc1cc(C)c(S(=O)(=O)N2CCN(C(=O)c3cc(=O)[nH]c4ccccc34)CC2)c(C)c1 | -0.6 | 27.8 | -15.0 | 11.4 | 2.7 | 16.8 | nt | nt | nt | nt
O=C(O)c1cccc(N2C(=O)c3ccc(C(=O)c4cccc([N+](=O)[O-])c4)cc3C2=O)c1 | -1.7 | -1.3 | -2.9 | 5.5 | 22.8 | 9.1 | nt | nt | nt | nt
O=C(CCl)Nc1cccc(S(=O)(=O)N2CCCCCC2)c1 | 1.9 | 72.5* | -40.8 | 46.4* | 98.2* | -0.5 | 43.6* | 24.0 | 3.5 | 67.2*
S=C(Nc1cc(Cl)cc(Cl)c1)NC1CCN(Cc2ccccc2)CC1 | 2.9 | 94.4* | -28.8 | 41.7* | 95.4* | 31.2 | 34.0 | nt | 12.2 | 107.4*
CC(C(=O)Nc1ccc(F)cc1Cl)N1CCN(S(=O)(=O)c2cccs2)CC1 (stereo not drawn) | -7.7 | 0.5 | -9.6 | -30.6 | 16.4 | 35.1 | nt | nt | nt | nt
CC[C@]1(C(=O)OC)[C@H]2C(=O)N(Cc3ccccc3)C(=O)[C@H]2[C@H]2CN=C(SCc3ccc(C)cc3)N21 | -2.2 | 14.0 | 7.3 | 7.0 | 92.7* | -1.5 | 87.7* | 48.7* | nt | nt | Mdm2 MdmX conf-2=96.7*
Cc1ccc(NC(=O)CC(C)CC(=O)NCc2ccccc2)cc1Cl (stereo not drawn) | -11.2 | 5.5 | -0.3 | -7.3 | -10.3 | -6.5 | nt | nt | nt | nt
Cc1cc(C)c(NC(=O)CSc2nc3ccc(NC(=O)CSc4nnnn4Cc4ccccc4)cc3s2)c(C)c1 | -0.7 | -28.8 | -7.7 | -38.2 | 36.5 | -35.4 | nt | nt | nt | nt
CCCCCOC(=O)Cn1c(=O)oc2ccccc21 | 0.2 | 14.6 | 10.0 | 3.2 | 22.4 | -11.3 | nt | nt | nt | nt
Cn1c(/C(C#N)=C/c2cccc(O)c2)nc2ccccc21 | 7.6 | -161.9 | 4.3 | -34.8 | -6.1 | -3.5 | nt | nt | nt | nt
O=C(c1ccc(Cl)cc1)N1CCC(C(=O)N2CCCc3ccccc32)CC1 | 5.7 | 4.0 | 18.1 | 16.3 | -12.7 | 0.6 | nt | nt | nt | nt
C1=CC2=NC34CCCCC3CC3=C(CCCC3)N4C2=CC1=NC1CCCCC1 (stereo not drawn) | 1.6 | 21.9 | 0.1 | 17.2 | 100.3* | 17.3 | 77.7* | 37.6* | nt | nt | Mdm2 MdmX conf-2=52.0*
O=C(CCN1C(=O)/C(=C/c2ccccc2)SC1=S)NCCc1ccc(O)cc1 | -11.0 | 95.4* | -3.6 | 25.4 | 98.3* | -3.2 | 87.7* | 59.8* | nt | nt | Mdm2 MdmX conf-2=101.7*
O=C(OCCOc1ccc(Br)cc1)c1ccc(Cl)c(S(=O)(=O)N2CCOCC2)c1 | -2.2 | -6.9 | 11.2 | 16.3 | 16.9 | 0.4 | nt | nt | nt | nt
CC12CCC(O)CC1=CCC1C2CCC2(C)C(c3ccn[nH]3)CCC12 (stereo not drawn) | 0.3 | 46.0 | -2.6 | -0.5 | nt | -5.1 | nt | nt | nt | nt
CC1(C)CC(NS(=O)(=O)c2ccc3ccccc3c2)CC(C)(C)N1 | 19.2 | 0.8 | 5.5 | 4.1 | -3.2 | -17.2 | nt | nt | nt | nt
Cc1ccc(S(=O)(=O)c2cc3c(=O)n4ccccc4nc3n(Cc3ccco3)c2=N)cc1C | nt | nt | nt | nt | 23.7 | nt | nt | nt | nt | nt
Cc1ccc(Cn2ncc(Cl)c(Cl)c2=O)cc1 | 5.8 | 103.9* | 14.8 | 97.7* | 80.4* | 10.8 | 50.9* | 5.5 | -0.3 | 98.3*
O=C(CN1CCN(S(=O)(=O)c2ccc3c(c2)OCCO3)CC1)Nc1cccc(F)c1 | -8.8 | 22.3 | 0.2 | 9.1 | 1.9 | 11.5 | nt | nt | nt | nt
O=C(NCC1CCCO1)c1c(O)c2cccc3c2n(c1=O)CC3 (stereo not drawn) | 6.2 | 5.3 | -4.0 | -50.3 | 69.2* | -3.0 | 69.2* | 54.8* | nt | nt | Mdm2 MdmX conf-2=71.0*
CC1=NN(C(N)=S)C(=O)C1N=Nc1ccc(C)c(Br)c1 (stereo not drawn) | 8.4 | -287.8 | 0.2 | -195.3 | -106.7 | -23.6 | nt | nt | nt | nt
O=C(NCc1ccccc1)c1c(Cl)nc(Cl)c(Cl)c1Cl | 2.2 | 101.7* | -32.9 | 37.0 | 100.3* | 26.7 | 93.7* | 52.9* | nt | nt | Mdm2 MdmX conf-2=103.2*
